From PubChem BioAssay AID1276 (Columbia University Molecular Screening Center, 2008)
Out of some 190,000 compounds screened, about 2,000 (1.1%) were called active.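 The calls were made as follows: active = activation above a set limit, based on mean plus 3 SD of controls (cut at about 140% in these data); inconclusive = one replicate above the limit, the other below; inactive = the rest.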 The list comes from a sample in which actives are over-represented; it also holds similar structures and randomly drawn compounds.

test: APP 5'UTR reporter signal increase – luciferase, SH-SY5Y cells, primary screen (AID 1276); conditions: SH-SY5Y APP 5'UTR luciferase reporter, luminescence; at 2 µM; hits give high values; zero percent = DMSO vehicle wells

| Compound | activation |
| --- | --- |
| CC1=NNC(=O)C1CCC(=O)N/N=C\c1cccc(Cl)c1 (stereo not given) | 0.72% (inactive) |
| O=C(O)CCS(=O)(=O)c1ccc(-c2ccccc2)cc1 | -3.35% (inactive) |
| COc1ccc(Cc2nnc(N/N=C/c3ccccc3O)[nH]c2=O)cc1OC | -85.9% (inactive) |
| O=C(O)c1ccc(NC(=O)c2cn(-c3ccccc3)nc2-c2ccc(Cl)cc2)cc1 | 8.51% (inactive) |
| Cc1cccc(C)c1OCC(=O)NC(Cc1c[nH]c2ccccc12)C(=O)O (stereo not given) | 10.3% (inactive) |
| CCCC1(C(=O)OC)NC(c2ccco2)C2C(=O)N(C)C(=O)C21 (stereo not given) | 9.69% (inactive) |
| CCOCCCNC(=S)N1CCC(NC(=O)C2CCCCC2)CC1 | -16.3% (inactive) |
| COc1ccc(OCCNS(=O)(=O)Cc2ccccc2)cc1 | 8.23% (inactive) |
| CN(C(=O)CSc1nncc2ccccc12)C1CCCCC1 | 56.8% (inactive) |
| CCC(C)NC(=O)Cn1nc(C(F)(F)F)c2c1CCC2 (stereo not given) | -3.33% (inactive) |
| CCc1nnc(NC(=O)CSc2nc(SC)ns2)s1 | 542% (active) |
| CCOc1ccc(-c2nnc(-c3ccco3)o2)cc1 | 147% (active) |
| Cc1cc(C)n(CCNCc2c(C(=O)N3C[C@@H](C)O[C@@H](C)C3)nc3ccc(Cl)cn23)n1 | 13.1% (inactive) |
| COc1ccc(NC(=O)CSc2nc(C)cs2)cc1 | 6.05% (inactive) |
| Cc1ccc(-c2nc3ccccc3[nH]2)cc1NC(=O)c1sc2ccccc2c1Cl | -3.21% (inactive) |
| Fc1ccc2nc(Nc3nc4c(s3)CCCC4)sc2c1 | 143% (active) |
| CCCCCC(=O)Nc1ccc2oc(-c3ccncc3)nc2c1 | 7.49% (inactive) |
| O=C(Nc1nc(-c2cccnc2)cs1)c1ccccc1F | 61.5% (inactive) |
| CCOC(=O)c1ccccc1NC(=O)CSc1nc2ccccc2c(=O)[nH]1 | -2.72% (inactive) |
| O=c1cc(CSc2ccc(Cl)cc2)nc(N2CCOCC2)[nH]1 | 6.36% (inactive) |
| Cc1cc(C)c2nc(NC(=O)c3ccc4c(c3)OCO4)sc2c1 | -8.57% (inactive) |
| O=C(Nc1ccn(Cc2ccccc2)n1)c1n[nH]c([N+](=O)[O-])c1Cl | 129% (inactive) |
| COC(=O)c1sc(NC(=O)c2csc3c2CCCC3)nc1C | 95.3% (inactive) |
| O=c1cc(N2CCCCC2)c(-c2ccccc2)nn1Cc1cccc(F)c1 | -6.8% (inactive) |
| Cc1ccc(C(=O)OC(C)CN2CCOCC2)cc1 (stereo not given) | -15.7% (inactive) |

| Compound | activation |
| --- | --- |
| COc1cc(SC)ccc1C(=O)NCCOc1ccccc1Cl | 143% (active) |
| O=C(CSc1ccccc1)Nc1ccc(C(=O)Nc2cccc(O)c2)cc1 | 37.6% (inactive) |
| COc1cccc(N(C(=O)C2COc3ccccc3O2)C(C(=O)NC2CCCCC2)c2ccc(O)cc2)c1 (stereo not given) | -0.98% (inactive) |
| CN1CCCC(OC(=O)COc2ccc(Br)cc2)C1 (stereo not given) | 3.06% (inactive) |
| COc1cc(C(=O)Nc2cc(C(F)(F)F)ccc2-n2cncn2)cc(OC)c1OC | 0.9% (inactive) |
| CC(=O)Nc1cccc(C(=O)Nc2nc(C)cs2)c1 | 30.8% (inactive) |
| C/C(=C\C(=O)c1ccccc1)Nc1cccc(O)c1 | 33.4% (inactive) |
| O=C(Cc1ccccc1)NNC(=O)C1CCN(c2ncccn2)CC1 | 18.4% (inactive) |
| COc1cc(OC)c(-n2cc(-c3ccc(Cl)cc3)[nH]c2=O)cc1Cl | -7.27% (inactive) |
| CCOc1ncccc1C(=O)OCc1cn2cc(Cl)ccc2n1 | -0.86% (inactive) |
| Cc1ccccc1Nc1nc(N)nc(CSc2ccccc2)n1 | 159% (active) |
| O=C1CCCc2c1nc(-c1cccc(Cl)c1)n2O | -94.3% (inactive) |
| O=C(NCCc1ccccc1)c1ccc(OCCOc2ccccc2)cc1 | 4.18% (inactive) |
| COc1ccc(-n2nnnc2-c2nc3ccccc3s2)cc1 | 237% (active) |
| CC(C)CC(=O)N/C(N)=N/c1nc2ccccc2s1 | 203% (active) |
| CN(C)CCn1c(=S)[nH]c2ccc(Cl)cc2c1=O | -6.45% (inactive) |
| CCN(CC)CCNC(=O)c1sc2ncn(CC(=O)Nc3ccc(C)c(Cl)c3)c(=O)c2c1C | 11.4% (inactive) |
| Cn1nnc2cc(C(=O)NCCC3=CCCCC3)ccc21 | 174% (active) |
| Cc1cccc(NC(=O)Nc2ccc3c(c2)OCO3)n1 | 137% (active) |
| COc1ccc(OC)c(/C=C/C(=O)OCC(=O)Nc2ccc3c(c2)OCCO3)c1 | -19.2% (inactive) |
| COc1ccc(OC)c(C(=O)CSc2nnc(-c3cccs3)o2)c1 | -1.75% (inactive) |
| Cc1nc2ccccc2nc(=O)c1NNc1ccc([N+](=O)[O-])cc1 | -4.38% (inactive) |
| Cc1nc2cc(NC(=O)NCc3ccccc3)ccc2o1 | 23.1% (inactive) |
| O=[N+]([O-])c1ccccc1N/N=C1\CCc2ccccc21 | 120% (inactive) |
| O=C(O)CCCCc1nc2ccccc2s1 | -11.6% (inactive) |

| Compound | activation |
| --- | --- |
| Cc1cnc(C(=O)N2CCCC(C(=O)c3ccc(C(F)(F)F)cc3)C2)cn1 (stereo not given) | 23% (inactive) |
| CCCCOc1ccc(-c2nnc(-c3ccco3)o2)cc1 | 136% (active) |
| CCS(=O)(=O)c1ccc2oc(SCC(=O)N3c4ccccc4CC3C)nc2c1 (stereo not given) | 12.2% (inactive) |
| COc1ccccc1N1CC(O)=C(c2nc3ccccc3s2)C1=N | 1.68% (inactive) |
| COc1ccccc1OCc1nc2ccccc2s1 | 142% (active) |
| C=CCNC(=S)N1CCN(CCN=Cc2c(C)[nH]n(-c3ccc([N+](=O)[O-])cc3)c2=O)CC1 | 1.34% (inactive) |
| CCCCN(C(=O)COc1ccc(NC(C)=O)cc1)C1CCS(=O)(=O)C1 (stereo not given) | 6.89% (inactive) |
| COc1ccc(/C=N/N=C/c2c[nH]c(=O)c(C#N)c2Nc2ccccc2)cc1 | -8.9% (inactive) |
| Cc1cc(C)n(Cc2cnc(N3CCOCC3)s2)n1 | 22.6% (inactive) |
| CCOc1ccc2nc(NCCNS(=O)(=O)c3ccccc3)c(C#N)cc2c1 | 6.65% (inactive) |
| CC(O)C(NS(=O)(=O)c1ccc(Cl)cc1)C(=O)OCc1cc([N+](=O)[O-])cc2c1OCOC2 (stereo not given) | 22.7% (inactive) |
| Cc1cc(Cl)ccc1OCc1nc(-c2ccncc2)no1 | 95.7% (inactive) |
| Cc1nn(-c2ccccc2)c2c1C(c1cccc([N+](=O)[O-])c1)N(c1ccccc1)C(=O)N2 (stereo not given) | 11.7% (inactive) |
| COC(=O)c1cc2n(n1)CCCNC2=O | -7.46% (inactive) |
| Cc1ccc(NC(=S)N2CCN(c3ncccn3)CC2)cc1C | 2.51% (inactive) |
| Cc1cc(C)c2nc(SCC(=O)N(C)C3CCS(=O)(=O)C3)cc(C)c2c1 (stereo not given) | 11.6% (inactive) |
| COc1ccc2nc(Nc3nc4ccc(NC(C)=O)cc4s3)sc2c1 | 20.2% (inactive) |
| CCC(=O)NC(=Nc1nc2ccccc2s1)NC(=O)CC | 147% (active) |
| COc1ccc(N2C(=O)CC(Sc3n[nH]c(-c4ccc(C)cc4)n3)C2=O)cc1 (stereo not given) | 14.7% (inactive) |
| c1ccc(-c2[nH]ncc2-c2nc3ccccc3[nH]2)cc1 | -1.2% (inactive) |
| COc1ccccc1NC(=O)C1=C(C)NC(=O)NC1c1ccc(C)s1 (stereo not given) | 12.8% (inactive) |
| N/C(=N\OC(=O)Cc1ccc([N+](=O)[O-])cc1)c1ccccn1 | 60.6% (inactive) |
| CCc1ccc2oc(-c3ccc(N)cc3)nc2c1 | 141% (active) |
| Cc1ccc(Nc2nc(-c3ccc(O)cc3O)cs2)nc1 | 151% (active) |
| CCCCCN(C(=O)NC(=O)Nc1cccc(C)c1C)S(C)(=O)=O | 12.9% (inactive) |

| Compound | activation |
| --- | --- |
| Cc1csc(SCC(=O)Nc2sccc2C#N)n1 | 192% (active) |
| COc1ccc(C(=O)CSc2nnc(-c3ccco3)o2)cc1 | 22.7% (inactive) |
| COc1ccc(-c2csc(Cc3nc(O)cs3)n2)cc1 | 157% (active) |
| O=C(NCc1nnc(SCC(=O)N2CCC(Cc3ccccc3)CC2)o1)c1ccco1 | -6.49% (inactive) |
| O=C(C1CCCO1)N(c1ccc(F)cc1)C1C=CS(=O)(=O)C1 (stereo not given) | 5.93% (inactive) |
| Cn1nnnc1SCC(=O)NNC(=O)c1ccc(Br)cc1 | -3.54% (inactive) |
| CC(C)n1c(O)c(N=Nc2ccccn2)c2ccccc21 | 3.63% (inactive) |
| O=C(Nc1cccc(O)c1)c1ccc(C(=O)c2ccccc2)o1 | 155% (active) |
| O=C(Nc1ccn(Cc2ccccc2)n1)c1cccc(F)c1 | 197% (active) |
| NC1=NN(c2cccc(C(=O)O)c2)C(=O)C1 | 135% (active) |
| COc1ccccc1-c1cc(C(=O)N2CCCCC2)no1 | 113% (inactive) |
| CC(C)C(=O)OCC(=O)Nc1ccc2c(c1)CCC2 | 5.67% (inactive) |
| CCn1ccnc1CN(C)Cc1nc(-c2ccc3c(c2)OCO3)no1 | 14.5% (inactive) |
| COc1ccc(-c2[nH]nc(-c3ccccc3)c2-c2nc3ccccc3[nH]2)cc1 | -4.36% (inactive) |
| Cc1cccc(OC(=O)c2sc3ncn(C)c(=O)c3c2C)c1 | 62.6% (inactive) |
| CC(NCc1nc2ccccc2n1C)C12CC3CC(CC(C3)C1)C2 (stereo not given) | 9.64% (inactive) |
| CC(Nc1ccccc1)c1cccnc1 (stereo not given) | -12.4% (inactive) |
| CCN(C(=O)Cc1nc(N)n[nH]1)C1(C(=O)Nc2ccccc2)CCCCC1 | -3.52% (inactive) |
| CCCC(=O)Nc1cccc(-c2cn3ccsc3n2)c1 | 20.7% (inactive) |
| O=C(Nc1ccc2nccnc2c1)c1ccco1 | 39.6% (inactive) |
| N=C1C(c2nc3ccccc3s2)=C(O)CN1NC(=O)c1ccc([N+](=O)[O-])cc1 | 150% (active) |
| CC(=O)n1cc([C@H]2C=C(C(=O)N3CCOCC3)O[C@@H](OCc3ccc(CO)cc3)C2)c2ccccc21 | 3.91% (inactive) |
| CC(OC(=O)c1ccccc1OCc1ccc(Cl)cc1)C(N)=O (stereo not given) | 40.4% (inactive) |
| COc1ccccc1CNC(=O)c1ccc(SC)cc1OC | -5.82% (inactive) |
| O=C(CCC1CCCN(C(=O)Cc2ccc(F)cc2)C1)N1CCN(c2ccccn2)CC1 (stereo not given) | 10.5% (inactive) |
